From PubChem BioAssay (EPA / NIEHS)
Results filed as inconclusive are left out. Activity calls are given as the source filed them. Rule for the calls: active = hit-call score of the fitted dose curve at least 0.9, where 1 is the maximum; inconclusive = response in the unintended direction; inactive = score below 0.9.

Assays:
[1] = biological target: Estrogen receptor (Homo sapiens) (UniProt P03372); assay: NVS_NR_hER: NovaScreen (NVS) Nuclear Receptor Binding Assay for human Estrogen Receptor (ER) (AID 2283348)
In short: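 Scintillation signal from bound radioligand was measured 18 hours after chemical addition to cell-free MCF7 protein extracts, with DMSO as baseline. Activity was scored as signal loss; compounds ran first at 25 uM in duplicate.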

[2] = biological target: Estrogen receptor (Homo sapiens) (UniProt P03372); assay: OT_ER_ERaERa_1440: Odyssey Thera (OT) 24-hour HEK293T Protein-Complementation Assay for Estrogen Receptor-alpha/-alpha Homodimer (AID 2283349);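 note: hits raise fluorescence above DMSO for agonists and antagonists alike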
In short: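 Protein-fragment complementation between two human ERα ligand-binding domains (aa 310-547) in stably transfected HEK293T cells was monitored after 24 h treatment, using fluorescence intensity relative to vehicle controls.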

[3] = biological target: Estrogen receptor (Homo sapiens) (UniProt P03372); assay: OT_ER_ERaERa_0480: Odyssey Thera (OT) 8-hour HEK293T Protein-Complementation Assay for Estrogen Receptor-alpha/-alpha Homodimer (AID 2283351);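 note: rise in fluorescence from reassembled reporter fragments on ERα LBD homodimer in nucleus or whole cell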
In short: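 Binding reporter in which dimerisation of ERα LBD (aa 310-547) fusions reconstitutes a fluorescent reporter in HEK293T cells. Compounds incubated 8 h; mean fluorescence intensity increase versus DMSO scored.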

[4] = biological target: T1, Estrogen receptor (Homo sapiens) + Estrogen receptor beta (Homo sapiens) (UniProt P03372+Q92731); assay: OT_ER_ERaERb_0480: Odyssey Thera (OT) 8-hour HEK293T Protein-Complementation Assay for Estrogen Receptor-alpha/-beta Heterodimer (AID 2283352)
In short: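 Fluorescence increase from reconstituted reporter fragments, quantified by laser scanning cytometer, reflects ER-alpha/ER-beta heterodimer formation in human HEK293T cells. Exposure 8 h; positive-direction fitting against DMSO vehicle.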

[5] = biological target: T1, Estrogen receptor (Homo sapiens) + Estrogen receptor beta (Homo sapiens); assay: OT_ER_ERaERb_1440: Odyssey Thera (OT) 24-hour HEK293T Protein-Complementation Assay for Estrogen Receptor-alpha/-beta Homodimer (AID 2283356);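 note: heteromer of ER alpha and ER beta binding domains; hits raise reporter fluorescence and both agonists and antagonists give an increase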
In short: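 Fragment complementation between ER alpha (310-547) and ER beta (263-489) ligand-binding domains in HEK293T cells; signal read 24 h post-dosing by laser scanning cytometer. Gain of fluorescence relative to DMSO fitted.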

[6] = biological target: Estrogen receptor beta (Homo sapiens) (UniProt Q92731); assay: OT_ER_ERbERb_0480: Odyssey Thera (OT) 8-hour HEK293T Protein-Complementation Assay for Estrogen Receptor-beta/-beta Homodimer (AID 2283357);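 note: active means signal gain over DMSO baseline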
In short: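 Cells (HEK293T, stable ER-beta LBD PCA pair) are treated 8 hours, fixed and Draq5-stained; signal is fluorescence intensity increase relative to vehicle, fitted in the gain direction.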

[7] = biological target: Retinoic acid receptor alpha (Homo sapiens) (UniProt P10276); assay: NVS_NR_hRAR_Antagonist: NovaScreen (NVS) Nuclear Receptor Binding Assay for human Retinoic Acid Alpha Receptor Antagonism (RAR) (AID 2283358)
In short: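 TR-FRET, cell-free, antagonist format; 2 h incubation after dosing; DMSO = baseline; signal loss fitted; 25 uM duplicate primary, then conc. series.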

[8] = biological target: PGR (gene 5241) (UniProt P06401); assay: NVS_NR_hPR: NovaScreen (NVS) Nuclear Receptor Binding Assay for human Progestron Receptor (PR) (AID 2283360);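 note: active means loss of bound radioligand signal versus DMSO baseline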
In short: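 T47D lysate; tritiated or iodinated radioligand; scintillation count at 18 h. DMSO = negative control/baseline. Primary: 25 uM, duplicate. Secondary: concentration series for actives.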

[9] = biological target: human Thyroid Receptor Alpha (TRa), THRA (gene 7067) (UniProt P10827); assay: NVS_NR_hTRa_Antagonist: NovaScreen (NVS) Nuclear Receptor Binding Assay for human Thyroid Receptor Alpha Antagonism (TRa) (AID 2283362);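 note: activity is loss of signal relative to DMSO baseline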
In short: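 Actives from a duplicate 25 uM single-point screen were retested in concentration series. The cell-free antagonist-format binding assay was read by AlphaLISA chemiluminescence at 1 h, scored as signal loss relative to DMSO.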

[10] = biological target: Glucocorticoid receptor (Homo sapiens) (UniProt P04150); assay: NVS_NR_hGR: NovaScreen (NVS) Nuclear Receptor Binding Assay for human Glucocorticoid Receptor (GR) (AID 2283363);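 for AC50: activity is loss of specific radioligand binding signal relative to DMSO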
In short: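 Competitive displacement of a labelled ligand was measured on cell-free receptor preparations after 16 h exposure. Initial testing used 25 uM in duplicate with plate controls; confirmed actives went into concentration series.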

[11] = biological target: Bile acid receptor (Homo sapiens) (UniProt Q96RI1); assay: NVS_NR_hFXR_Antagonist: NovaScreen (NVS) Nuclear Receptor Binding Assay for human Farnesoid X Receptor Antagonism (FXR) (AID 2283350)
In short: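 Cell-free TR-FRET ligand-binding read-out on human FXR (NR1H4) in antagonist mode, measured 1 h after dosing. Primary screen in duplicate at 25 uM, actives retested in concentration series; signal loss scored versus DMSO.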

[12] = biological target: Androgen Receptor/SRC-1 Co-activator, AR (gene 367) (UniProt P10275); assay: OT_AR_ARSRC1_0960: Odyssey Thera (OT) 16-hour HEK293T Protein-Complementation Assay for Androgen Receptor/SRC-1 Co-activator (AID 2283353);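 note: actives raise the signal above DMSO so potency reflects increased AR and SRC-1 complex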
In short: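 Interaction of AR with SRC-1 was followed by YFP fragment complementation in HEK293T cells after 16 h of dosing. Gain of nuclear-over-cytoplasmic 488 nm fluorescence against DMSO controls defined activity.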

[13] = biological target: Androgen Receptor/SRC-1 Co-activator, AR (gene 367) (UniProt P10275); assay: OT_AR_ARSRC1_0480: Odyssey Thera (OT) 8-hour HEK293T Protein-Complementation Assay for Androgen Receptor/SRC-1 Co-activator (AID 2283354);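 note: hits raise the complementation signal above DMSO so AC50 marks enhancers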
In short: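 Measures AR/SRC-1 binding by Venus YFP fragment complementation in HEK293T stable lines at 8 h post-dose. Imaging quantifies the 488nm nucleus/cytoplasm ratio in ≥400 cells; DMSO defines baseline.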

[14] = biological target: rat Androgen Receptor (AR), Ar (gene 24208) (UniProt P15207); assay: NVS_NR_rAR: NovaScreen (NVS) Nuclear Receptor Binding Assay for rat Androgen Receptor (AR) (AID 2283366)
In short: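 Cell-free radioligand binding on extracts of prostate from testosterone-pretreated rats, read by filter-based scintillation counting 18 h after dosing. Loss of bound signal fitted positively versus DMSO; primary screen in duplicate at 25 uM, actives followed up in concentration series.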

[15] = biological target: Nuclear receptor subfamily 1 group I member 2 (Homo sapiens) (UniProt O75469); assay: NVS_NR_hPXR: NovaScreen (NVS) Nuclear Receptor Binding Assay for human Pregnane X Receptor (PXR) (AID 2283365);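 note: a drop in FRET signal versus DMSO baseline means the compound binds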
In short: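 Human PXR binding measured by TR-FRET in a cell-free format, 2 h exposure. Single-concentration duplicates at 25 uM preceded concentration-response retests of actives; endpoint fitted positively relative to DMSO, loss of signal indicating binding.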

Measured: AC50

Androgen Receptor/SRC-1 Co-activator, AR (gene 367), sequence (P10275 whole entry, looked up, the tested form may be a part): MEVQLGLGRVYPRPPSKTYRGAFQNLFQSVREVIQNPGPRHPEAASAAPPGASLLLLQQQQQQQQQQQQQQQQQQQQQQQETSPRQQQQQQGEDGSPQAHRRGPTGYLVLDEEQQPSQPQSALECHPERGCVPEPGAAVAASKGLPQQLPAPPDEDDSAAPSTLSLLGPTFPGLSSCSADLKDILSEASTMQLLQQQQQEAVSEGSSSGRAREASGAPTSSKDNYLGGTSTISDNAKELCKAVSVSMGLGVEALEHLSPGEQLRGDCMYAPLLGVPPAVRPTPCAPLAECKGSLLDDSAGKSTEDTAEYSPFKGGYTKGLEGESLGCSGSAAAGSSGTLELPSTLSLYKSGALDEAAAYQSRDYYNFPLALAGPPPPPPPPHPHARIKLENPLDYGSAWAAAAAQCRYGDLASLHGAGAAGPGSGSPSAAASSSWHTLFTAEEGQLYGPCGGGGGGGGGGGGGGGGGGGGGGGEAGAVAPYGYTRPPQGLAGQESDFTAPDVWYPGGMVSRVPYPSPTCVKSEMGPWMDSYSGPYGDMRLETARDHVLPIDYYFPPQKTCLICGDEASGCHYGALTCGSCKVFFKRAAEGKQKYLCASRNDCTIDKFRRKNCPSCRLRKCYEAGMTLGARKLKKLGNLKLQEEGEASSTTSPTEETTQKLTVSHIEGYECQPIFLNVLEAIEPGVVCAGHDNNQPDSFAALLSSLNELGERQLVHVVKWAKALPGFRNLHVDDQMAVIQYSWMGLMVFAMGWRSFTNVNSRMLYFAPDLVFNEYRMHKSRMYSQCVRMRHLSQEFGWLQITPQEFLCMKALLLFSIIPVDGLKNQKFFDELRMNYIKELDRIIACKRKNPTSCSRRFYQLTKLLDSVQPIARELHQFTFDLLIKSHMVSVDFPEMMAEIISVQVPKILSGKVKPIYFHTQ
Estrogen receptor (Homo sapiens), sequence (P03372 whole entry, looked up, the tested form may be a part): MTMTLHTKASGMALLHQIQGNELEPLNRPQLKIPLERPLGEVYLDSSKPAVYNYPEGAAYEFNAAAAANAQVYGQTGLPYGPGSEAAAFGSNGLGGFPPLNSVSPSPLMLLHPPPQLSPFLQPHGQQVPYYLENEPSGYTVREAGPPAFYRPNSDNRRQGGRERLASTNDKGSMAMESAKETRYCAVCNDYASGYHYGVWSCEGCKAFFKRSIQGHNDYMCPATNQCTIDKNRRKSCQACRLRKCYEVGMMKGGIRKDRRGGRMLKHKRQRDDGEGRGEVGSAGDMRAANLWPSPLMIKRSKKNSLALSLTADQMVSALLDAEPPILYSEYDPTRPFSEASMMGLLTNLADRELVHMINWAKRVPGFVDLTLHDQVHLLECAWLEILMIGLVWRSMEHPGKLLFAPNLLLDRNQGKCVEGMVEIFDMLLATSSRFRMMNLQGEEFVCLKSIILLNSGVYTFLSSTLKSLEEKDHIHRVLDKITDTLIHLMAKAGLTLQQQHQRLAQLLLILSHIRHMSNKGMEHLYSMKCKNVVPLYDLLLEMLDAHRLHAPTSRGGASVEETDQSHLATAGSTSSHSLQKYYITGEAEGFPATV
T1 sequence (P03372 whole entry, looked up, the tested form may be a part): as above
T1 sequence (Q92731 whole entry, looked up, the tested form may be a part): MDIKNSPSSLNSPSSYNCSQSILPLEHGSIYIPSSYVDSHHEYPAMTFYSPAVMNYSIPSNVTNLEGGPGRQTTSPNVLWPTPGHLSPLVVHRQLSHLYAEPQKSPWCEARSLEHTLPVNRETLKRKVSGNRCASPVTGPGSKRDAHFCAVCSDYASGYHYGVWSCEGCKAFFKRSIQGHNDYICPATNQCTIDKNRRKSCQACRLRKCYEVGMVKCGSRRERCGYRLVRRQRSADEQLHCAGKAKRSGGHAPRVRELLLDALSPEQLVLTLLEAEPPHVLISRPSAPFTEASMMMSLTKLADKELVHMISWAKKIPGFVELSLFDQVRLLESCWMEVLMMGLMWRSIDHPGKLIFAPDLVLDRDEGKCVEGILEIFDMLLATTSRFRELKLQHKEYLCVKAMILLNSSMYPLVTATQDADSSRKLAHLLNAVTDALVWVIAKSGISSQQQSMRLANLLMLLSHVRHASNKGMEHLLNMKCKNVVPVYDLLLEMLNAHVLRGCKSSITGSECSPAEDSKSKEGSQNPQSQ
human Thyroid Receptor Alpha (TRa), THRA (gene 7067), sequence (P10827 whole entry, looked up): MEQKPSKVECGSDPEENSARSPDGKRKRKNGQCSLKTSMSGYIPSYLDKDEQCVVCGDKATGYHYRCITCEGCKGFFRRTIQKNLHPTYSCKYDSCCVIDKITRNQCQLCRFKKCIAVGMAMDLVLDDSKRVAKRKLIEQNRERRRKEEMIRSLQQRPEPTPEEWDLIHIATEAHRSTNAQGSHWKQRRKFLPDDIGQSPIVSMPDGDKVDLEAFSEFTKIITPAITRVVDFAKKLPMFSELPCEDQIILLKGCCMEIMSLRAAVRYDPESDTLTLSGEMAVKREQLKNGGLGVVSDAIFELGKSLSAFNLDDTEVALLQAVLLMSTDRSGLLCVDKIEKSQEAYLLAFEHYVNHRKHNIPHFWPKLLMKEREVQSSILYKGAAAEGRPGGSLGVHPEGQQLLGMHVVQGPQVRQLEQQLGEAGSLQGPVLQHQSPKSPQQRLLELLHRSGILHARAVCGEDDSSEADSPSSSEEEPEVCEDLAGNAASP
Retinoic acid receptor alpha (Homo sapiens), sequence (P10276 whole entry, looked up): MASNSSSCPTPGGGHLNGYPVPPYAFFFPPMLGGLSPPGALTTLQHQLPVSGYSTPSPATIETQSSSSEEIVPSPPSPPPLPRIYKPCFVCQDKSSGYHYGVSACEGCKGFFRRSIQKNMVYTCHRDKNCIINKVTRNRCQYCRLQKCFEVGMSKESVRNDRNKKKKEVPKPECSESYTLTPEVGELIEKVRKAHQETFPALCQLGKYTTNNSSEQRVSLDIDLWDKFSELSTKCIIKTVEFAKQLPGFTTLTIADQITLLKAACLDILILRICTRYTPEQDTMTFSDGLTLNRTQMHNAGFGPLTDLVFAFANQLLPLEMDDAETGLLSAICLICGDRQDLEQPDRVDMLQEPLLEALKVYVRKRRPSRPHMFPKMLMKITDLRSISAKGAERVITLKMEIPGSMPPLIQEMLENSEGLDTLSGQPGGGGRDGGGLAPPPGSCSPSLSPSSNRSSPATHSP
Estrogen receptor beta (Homo sapiens), sequence (Q92731 whole entry, looked up, the tested form may be a part): as the sequence (Q92731 whole entry, looked up, the tested form may be a part) above
Glucocorticoid receptor (Homo sapiens), sequence (P04150 whole entry, looked up): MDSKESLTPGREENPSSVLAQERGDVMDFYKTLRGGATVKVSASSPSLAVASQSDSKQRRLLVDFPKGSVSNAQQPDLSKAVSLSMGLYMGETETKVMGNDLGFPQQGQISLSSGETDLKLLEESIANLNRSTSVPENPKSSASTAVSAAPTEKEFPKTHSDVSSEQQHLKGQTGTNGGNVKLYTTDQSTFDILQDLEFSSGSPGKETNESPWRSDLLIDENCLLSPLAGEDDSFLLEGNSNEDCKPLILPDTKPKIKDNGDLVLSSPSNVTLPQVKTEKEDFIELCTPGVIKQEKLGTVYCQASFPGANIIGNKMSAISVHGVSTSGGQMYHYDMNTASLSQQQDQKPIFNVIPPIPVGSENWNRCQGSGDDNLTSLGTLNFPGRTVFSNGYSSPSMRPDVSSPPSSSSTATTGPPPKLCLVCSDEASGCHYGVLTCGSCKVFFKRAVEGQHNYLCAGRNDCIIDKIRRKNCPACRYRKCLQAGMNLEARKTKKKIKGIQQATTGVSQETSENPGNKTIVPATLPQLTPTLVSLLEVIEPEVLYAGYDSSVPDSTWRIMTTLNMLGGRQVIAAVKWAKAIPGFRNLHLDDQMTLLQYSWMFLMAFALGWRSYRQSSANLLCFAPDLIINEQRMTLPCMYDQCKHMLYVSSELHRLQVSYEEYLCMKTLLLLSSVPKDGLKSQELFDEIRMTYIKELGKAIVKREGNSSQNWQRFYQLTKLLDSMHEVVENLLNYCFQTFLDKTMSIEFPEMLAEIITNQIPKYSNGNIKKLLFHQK
PGR (gene 5241), sequence (P06401 whole entry, looked up): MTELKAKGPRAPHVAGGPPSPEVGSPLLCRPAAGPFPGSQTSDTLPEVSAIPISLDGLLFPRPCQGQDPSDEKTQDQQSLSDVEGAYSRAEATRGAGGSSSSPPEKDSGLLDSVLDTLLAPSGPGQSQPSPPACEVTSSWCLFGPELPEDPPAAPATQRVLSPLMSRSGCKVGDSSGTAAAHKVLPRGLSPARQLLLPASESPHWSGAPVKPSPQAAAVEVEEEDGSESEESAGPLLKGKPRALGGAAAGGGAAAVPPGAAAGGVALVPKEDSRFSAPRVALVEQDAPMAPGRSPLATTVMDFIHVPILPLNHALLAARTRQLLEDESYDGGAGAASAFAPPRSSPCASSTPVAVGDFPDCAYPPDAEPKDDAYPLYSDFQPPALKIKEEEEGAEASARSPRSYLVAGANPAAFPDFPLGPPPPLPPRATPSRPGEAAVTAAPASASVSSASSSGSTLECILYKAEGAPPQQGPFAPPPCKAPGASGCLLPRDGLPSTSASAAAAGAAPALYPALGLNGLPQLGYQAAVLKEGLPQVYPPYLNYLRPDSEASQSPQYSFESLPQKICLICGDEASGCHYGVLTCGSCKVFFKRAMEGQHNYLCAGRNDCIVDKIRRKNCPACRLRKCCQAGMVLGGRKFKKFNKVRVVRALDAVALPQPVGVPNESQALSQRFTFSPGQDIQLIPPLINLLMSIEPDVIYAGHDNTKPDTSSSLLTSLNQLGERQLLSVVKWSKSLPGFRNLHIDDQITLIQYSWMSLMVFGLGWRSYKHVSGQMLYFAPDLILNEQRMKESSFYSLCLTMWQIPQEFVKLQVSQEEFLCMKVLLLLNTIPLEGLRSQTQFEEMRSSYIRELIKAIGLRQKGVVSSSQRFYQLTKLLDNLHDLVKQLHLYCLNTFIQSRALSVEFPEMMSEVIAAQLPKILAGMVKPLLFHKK

CCN(CC)c1nc(C)cc(OP(=S)(OC)OC)n1
inactive: [1] | [2] | [3] | [7] | [8] | [9]
active: [4] 19.9 µM | [5] 34.9 µM | [6] 30.7 µM | [10] 9.72 µM

COCc1cnc(C2=NC(C)(C(C)C)C(=O)N2)c(C(=O)O)c1 (stereo not drawn)
inactive: [2] | [3] | [4] | [12] | [13] | [5] | [6] | [7]
active: [11] 30.3 µM

Nc1cnn(-c2ccccc2)c(=O)c1Cl
inactive: [1] | [2] | [3] | [4] | [5] | [6]

COP(=S)(OC)SCn1nnc2ccccc2c1=O
inactive: [2] | [3] | [4] | [12] | [13] | [5] | [6] | [14]

COC(=O)c1c(C(F)F)nc(C(F)(F)F)c(C2=NCCS2)c1CC(C)C
inactive: [2] | [3] | [12] | [13] | [5] | [6]
active: [4] 17.2 µM

CC(C)N1C(=O)N(c2ccccc2)CSC1=NC(C)(C)C
active: [12] 62.9 µM | [6] 21.1 µM
inactive: [2] | [3] | [4] | [13] | [5]

COC(=O)N(C(=O)N1CO[C@@]2(C(=O)OC)Cc3cc(Cl)ccc3C2=N1)c1ccc(OC(F)(F)F)cc1
inactive: [2] | [3] | [4] | [12] | [13] | [5] | [6]

CCCCC(C#N)(Cn1cncn1)c1ccc(Cl)cc1 (stereo not drawn)
inactive: [1] | [2] | [3] | [7] | [9] | [10]

CC(C)(C)C(=O)C(Oc1ccc(Cl)cc1)n1cncn1 (stereo not drawn)
inactive: [1] | [2] | [3] | [4] | [6] | [9] | [10]
active: [5] 58.6 µM | [15] 2.31 µM

CN/C(=N\[N+](=O)[O-])NCc1cnc(Cl)s1
inactive: [2] | [3] | [4] | [5]

O=C(Nc1ccccc1-c1ccc(Cl)cc1)c1cccnc1Cl
inactive: [2] | [3] | [4] | [5] | [6]

Cc1cc(C)nc(Nc2ccccc2)n1
inactive: [2] | [3]

CC(C)C1(C)N=C(c2ncccc2C(=O)O)NC1=O (stereo not drawn)
inactive: [2] | [11] | [3] | [10] | [15]

COCC(C)N(C(=O)CCl)c1c(C)csc1C (stereo not drawn)
inactive: [2] | [3] | [4] | [5]

CNC(=O)Oc1cccc2ccccc12
inactive: [1] | [2] | [3] | [7] | [8] | [9]

CC(C)NC(=O)N1CC(=O)N(c2cc(Cl)cc(Cl)c2)C1=O
inactive: [2] | [3]

CCOP(=O)(OCC)Oc1nc(Cl)c(Cl)cc1Cl
inactive: [2] | [3] | [4] | [13] | [5] | [6] | [7] | [8]
active: [12] 33.2 µM

O=P(O)(O)CCCl
inactive: [2] | [3]
